Source: PubChem (National Center for Advancing Translational Sciences (NCATS))
Most compounds without a hit are left out; they make up all but 4.2% or so of the library.
12-LOX inh: inhibitors of human 12S-lipoxygenase ALOX12 | Potency, µM (doses to about 108 µM), inactives show at the top dose activity change, negative = inhibition, usual class: inhibitors | 1.1% of 580,000 active | purified 12hLO, xylenol orange hydroperoxide absorbance
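Purified human 12hLO (150 nM final) in 25 mM Hepes, 0.01% Triton X-100, pH 7.0 was preincubated 15 min at room temperature with compound. Then 40 uM arachidonic acid was added, 30 min. Hydroperoxide was read by Fe-XO absorbance ratio 573/405 nm.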
PLK1 PBD inh: PLK1 (human) polo-box domain binding inhibition. AID 720504. P53350. Potency, µM, for the others: max response, negative = inhibition, actives largely listed as inhibitors. Plk1 PBD binding of FITC phosphopeptide, fluorescence polarization. 2.8% of 360,000 active; note: series mostly up to about 57 µM; nearly all actives have a fitted effect of over 65% in size
VDR inhibitor: vitamin D3 receptor (human) inhibition; 0.93% of 400,000 active; P11473; Potency, µM, inactives show max response, negative = inhibition, most hits filed as inhibitors; VDR-SRC2-3 peptide fluorescence polarization, 2 h
Target sequence (P11473 whole entry, looked up): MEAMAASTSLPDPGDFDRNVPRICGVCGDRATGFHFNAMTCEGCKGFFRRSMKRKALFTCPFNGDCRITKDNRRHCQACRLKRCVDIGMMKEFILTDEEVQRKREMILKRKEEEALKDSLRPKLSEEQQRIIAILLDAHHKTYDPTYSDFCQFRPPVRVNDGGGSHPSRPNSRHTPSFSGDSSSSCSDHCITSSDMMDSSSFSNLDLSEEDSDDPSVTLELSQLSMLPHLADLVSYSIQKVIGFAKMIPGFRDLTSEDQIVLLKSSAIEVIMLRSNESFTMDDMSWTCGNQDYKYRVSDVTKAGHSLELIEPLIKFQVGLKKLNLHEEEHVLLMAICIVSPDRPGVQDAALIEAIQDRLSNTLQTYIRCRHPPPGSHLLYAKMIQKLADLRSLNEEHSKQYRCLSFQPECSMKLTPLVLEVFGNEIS
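Compounds are added to VDR with labelled SRC2-3 coactivator peptide and held 2 h at room temperature. Inhibition of the VDR–peptide interaction is then read as a change in fluorescence polarization.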
Sfp PPTase inh: Sfp phosphopantetheinyl transferase inhibition; Q9F4F7; Biochemical Sfp PPTase activity, qHTS; Potency, µM, without a hit: largest response in the series, negative = inhibition, hits mostly inhibitors; 3.5% of 310,000 active;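 note: the enzyme is Sfp with the accession as filed and its product quenches rhodamine fluorescence; 0% = enzyme reaction without inhibitor and -100% = no enzyme wells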
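Fluorescence-quenching assay with 15 nM Sfp, 5 uM rhodamine-CoA and 12.5 uM BHQ-2-labelled ybbR peptide in pH 7.6 Hepes/MgCl2 buffer. Enzyme was pre-incubated with compound for 15 min at room temperature. Rate was taken from the 30-min fluorescence change (525/598 nm).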
* marks the source's active call; other numbers are inactive results; i = inactive; ? = inconclusive; . = no result shown; [ ] = remark or other dose. Calls come from the whole dose curve; as a rule, active = well fitted curve in the direction sought with a large enough effect; inconclusive = small, poorly fitted or top-dose-only effect, or another doubt; inactive = no such curve, though single readings can be large; an effect the other way counts as inactive or inconclusive. Unless noted, % is set by controls: 0 for no effect and ±100 for the full control effect; potency is the fitted concentration of half-maximal effect.

SMILES	12-LOX inh	PLK1 PBD inh	VDR inhibitor	Sfp PPTase inh
CCC(Oc1ccccc1)C(=O)Nc1nc2c(s1)C(=O)CC(C)(C)C2 (configuration not stated)	0.0%	-15.6%	-2.4%	9.0%
CCSc1nnc(NC(=O)CSc2sc3c(O)cc(=O)[nH]c3c2C#N)s1	?	11.9µM*	15.9%	-28.6%
CC(C)NC(=O)C(C)N1CCN(S(=O)(=O)c2ccc3ccccc3c2)CC1 (configuration not stated)	1.41µM*	-19.8%	-0.9%	-28.6%
Cc1ccccc1NC(=O)CSc1nn2c(=O)c(C)nnc2s1	6.8%	-8.0%	-26.2%	-21.6%
CC1CCCC(NC(=O)CN(C)S(=O)(=O)c2cnc[nH]2)C1C (configuration not stated)	-11.7%	-7.9%	-1.9%	1.5%
O=C(CC(Nc1ccc(Br)cc1)C(=O)O)c1ccccc1 (configuration not stated)	4.6%	.	.	.
CCCC(=O)Nc1nnc(-c2ccc3c(c2)OCO3)s1	73.1%	0.2%	-5.0%	16.5%
COc1ccc(/C=C/C(=O)Nc2ccc3nc4c(c(Nc5ccccc5OC)c3c2)CCCC4)cc1	?	.	1.3%	.
COC(=O)[C@H]1[C@H](CO)[C@H]2Cn3c(ccc(Br)c3=O)[C@H]2N1C(=O)c1ccccn1	0.794µM*	.	.	.
Cc1cc(C)c(C#N)c(SCSCc2ccccc2)n1	-3.5%	?	-6.0%	20µM*
CCC(CC)NC(=O)/C=C/c1ccccc1	-1.6%	.	.	.
Cn1ccc(-c2ccccc2)n1	0.0%	-3.1%	12.9%	17.7%
COC(=O)Cn1ncn2c(cc3oc(C)cc32)c1=O	-5.5%	0.3%	18.2%	56.2µM*
Cc1ccc(C(=O)CSC2=C(C#N)C(c3ccco3)CC(=O)N2)c(C)c1 (configuration not stated)	50.1µM*	-22.3%	-8.1%	50.1µM*
COCCN(Cc1cc2cc(C)ccc2n2nnnc12)C(=S)Nc1ccccc1C	-4.2%	-19.0%	-16.6%	2.9%
O=C(COC(=O)/C=C/c1cccc(Cl)c1)NCCC1=CCCCC1	19.4%	-3.2%	-11.3%	0.6%
CC(=O)N1CCN(C2=NC(=O)/C(=C/c3ccc(OS(=O)(=O)c4ccccc4)cc3)S2)CC1	22.9%	-20.2%	50.1µM*	-2.9%
COc1cc(C(=O)/C=C/c2cccnc2)c([N+](=O)[O-])cc1OC	-5.8%	-20.2%	50.1µM*	.
Cc1oc(-c2ccc(Cl)cc2)nc1CN1CCCC(C(=O)NC2CC2)C1 (configuration not stated)	-7.5%	21.2µM*	?	9.4%
COc1ccc(CNC(=O)Nc2cn(CC(C)C)c(=O)c3ccccc23)c(OC)c1	0.0%	.	7.0%	.
Cc1cn([C@@H](CCCCN)C(=O)NCCCCCCCCCCC(=O)N2CCNCC2)nn1	31.6µM*	-1.7%	-10.0%	.
COc1ccccc1C(=O)Nc1ccc2oc(-c3ccc(F)cc3)nc2c1	?	-9.2%	12.9%	50.1µM*
CCSc1ncc(/C=N/Nc2ccc(Cl)cc2)n1C	?	-7.6%	-9.4%	28.2µM*
N#Cc1c([N+](=O)[O-])cc([N+](=O)[O-])cc1S(=O)(=O)Cc1ccccc1	?	1.06µM*	39.8µM*	.
CCN(CC)C(=S)SC/C(=N/Nc1ccc(Br)cc1)c1ccccc1	7.94µM*	.	.	.
SMILES	12-LOX inh	PLK1 PBD inh	VDR inhibitor	Sfp PPTase inh
CCOc1ccc(OCC)c(C2C(C#N)=C(N)N(c3cccnc3)C3=C2C(=O)CC(C)(C)C3)c1 (configuration not stated)	-14.2%	-7.4%	8.3%	31.6µM*
NC(=S)N/N=C/c1ccc(C(F)(F)F)cc1	?	1.3%	-15.1%	-16.3%
CC1CCCCC1NC(=S)Nc1ccc(SC(F)F)cc1 (configuration not stated)	31.6µM*	-1.1%	-1.5%	-2.6%
COc1ccc(/C=C\C(=O)NCC(=O)N/N=C/c2cccc(OC)c2O)cc1	-30.2%	-9.2%	-2.6%	3.4%
Oc1ccc(N2CCN(CC(O)c3ccccc3)CC2)cc1 (configuration not stated)	?	-3.0%	9.1%	50.1µM*
CN(C)S(=O)(=O)c1ccc(NC(=O)CN2CCCCCC2)cc1	-8.8%	-1.5%	19.8%	8.7%
COc1cccc(/C=C2/C(=O)NN(c3ccc(C)c(C)c3)C2=O)c1	28.2µM*	5.97µM*	79.4µM*	-22.5%
CCN(CC)c1ccc(/C=N/N2CC(=O)NC2=S)cc1	3.55µM*	-21.4%	13.0%	.
CC1(C)SCC(C(=O)O)N1C=O (configuration not stated)	-5.7%	-4.3%	-7.0%	11.0%
O=C(O)/C=C/C(=O)NNC(=O)c1ccccc1Br	2.3%	-7.0%	-12.5%	56.2µM*
CNC(=O)[C@@H]1CN(C(=O)c2cc(C)no2)C[C@H]1COC	35.1%	.	.	.
O=C(CNS(=O)(=O)Cc1ccccc1)NCc1ccccc1	17.4%	-5.6%	1.8%	-8.8%
